Laboratory results: PubChem BioAssay (Tox21)
Inconclusive results are not listed. A call without a number means that no potency is given here. Unmarked numbers belong to inactive results. Activity calls are given as the source filed them. Calls come from the whole dose curve.

Assay: qHTS assay to identify small molecule agonists of the progesterone receptor (PR) signaling pathway - cell viability counter screen (AID 1346799); note: nearly all actives have a fitted effect of over 45% in size
Details: PR-UAS-bla HEK293T viability, CellTiter-Glo luminescence, 16 h; series mostly up to 92.4 µM
Excerpt: National Center for Advancing Translational Sciences [NCATS]
NIH Chemical Genomics Center [NCGC]
U.S. Environmental Protection Agency [EPA]
National Institutes of Environmental Health Sciences [NIEHS]
National Toxicology Program [NTP]
U.S. Food and Drug Administration [FDA]
Progesterone receptor (PR), a nuclear hormone receptor, plays an important role in development, metabolic homeostasis and reproduction. It is activated by the steroid hormone progesterone. Endocrine disrupting chemicals (EDCs) and their interactions with steroid hormone receptors like PR causes disruption of normal endocrine function. To identify the compounds that stimulate PR signaling, a PR-UAS-bla GripTite cell line i.e. PR-UAS-bla HEK293T (Invitrogen, Carlsbad, CA, USA) containing a beta-lactamase reporter gene under the control of an UAS response element was used to screen Tox21 10K compound library. The cytotoxicity of the Tox21 compound library against the PR-bla cell line was tested in parallel by measuring the cell viability using CellTiter-Glo assay in the same wells.
Tox21 Assay Protocol Summary:
PR-UAS-bla HEK293T cells were dispensed at 3,000 cells/5 uL of assay medium containing 2% charcoal stripped FBS per well into black wall/clear-bottom 1536-well plates using a Multidrop Combi (ThermoFisher Scientific, Waltham, MA) dispenser. After the assay plates were incubated at a 37C and 5% CO2 for 6 hr, 23 nL of compounds dissolved in DMSO, positive controls or DMSO only was transferred to the assay plate by a Pintool station (Kalypsys, San Diego, CA). The plates were incubated at 37C and 5% CO2 for 16 hr. Then 1 uL of LiveBLAzer B/G FRET substrate was added using a Flying Reagent Dispenser (FRD, Aurora Discovery, San Diego, CA), the plates were incubated at room temperature for 2 hours, and fluorescence intensity was measured by an Envision plate reader (PerkinElmer, Shelton, CT). For cell viability readout that measures cytotoxicity, 4 uL/well of CellTiter-Glo reagent was added into the assay plates using a FRD. After 30 min incubation at room temperature, the luminescence intensity in the plates was measured using a ViewLux (PerkinElmer) plate reader.

| SMILES | Potency | activity change, negative = cytotoxicity |
| --- | --- | --- |
| FC(F)(F)C(Cl)(Cl)Cl | inactive |  |
| Cc1ncc(CO)c(CN)c1O | inactive |  |
| COc1ccc(Nc2ccc(OC)cc2)cc1 | inactive |  |
| CCCCCCCCCC/C=C/C#N | inactive |  |
| CCCS(=O)c1ccc2nc(NC(=O)OC)[nH]c2c1 (stereo not given) | inactive |  |
| CCCc1c2oc(C(=O)O)cc(=O)c2cc2c(=O)cc(C(=O)O)n(CC)c12 | inactive |  |
| OC[C@H]1O[C@@H](O[C@H]2[C@H](O)[C@@H](O)[C@H](O)O[C@@H]2CO)[C@H](O)[C@@H](O)[C@H]1O | inactive |  |
| O=c1[nH]c(=O)n([C@H]2C[C@H](O)[C@@H](CO)O2)cc1C(F)(F)F | inactive |  |
| Cc1c(N)cccc1N | inactive |  |
| CC(C)OC(C)C | inactive |  |
| NC1=NCC2c3ccccc3Cc3ccccc3N12 (stereo not given) | inactive |  |
| O=C(CCCl)NCc1ccccc1 | inactive |  |
| COC(=O)/C=C(/C)N | inactive |  |
| CC(=O)N[C@@H](CC(C)C)C(=O)O | inactive |  |
| C=O | inactive |  |
| Cc1c(C(=O)NCCO)[n+](=O)c2ccccc2n1[O-] | inactive |  |
| Cc1c(-c2ccccc2)oc2c(C(=O)OCCN3CCCCC3)cccc2c1=O | inactive |  |
| CN1CCN(C2=Nc3cc(F)ccc3Cc3ccccc32)CC1 | inactive |  |
| C=CC(C)(O)CC/C=C(\C)CCC=C(C)C (stereo not given) | inactive |  |
| C=CCCCCCCCCO | inactive |  |

| SMILES | Potency | activity change, negative = cytotoxicity |
| --- | --- | --- |
| Cc1c[nH]c(=S)[nH]c1=O | inactive |  |
| CC(C)C[C@H](NC(=O)OCC1c2ccccc2-c2ccccc21)C(=O)O | inactive |  |
| CC1=CC(=O)CC(C)(C)C1=O | inactive |  |
| FC(F)(F)c1ccccc1 | inactive |  |
| Cc1cc2c(s1)Nc1ccccc1N=C2N1CCN(C)CC1 | inactive |  |
| CCCCNCCCC | inactive |  |
| O=c1[nH]cnc2c1ncn2[C@@H]1O[C@H](CO)[C@@H](O)[C@H]1O | inactive |  |
| CCOC(=O)CS | inactive |  |
| O=C(O)c1cccc(Cl)c1Cl | inactive |  |
| CCN(CC)C(=O)N(CC)CC | inactive |  |
| O=S(=O)(O)C(F)(F)F | inactive |  |
| CCOc1ccc(NC(N)=O)cc1 | inactive |  |
| Cc1cc(S(=O)(=O)O)c(N)cc1Cl | inactive |  |
| O=C(CC(=O)C(F)(F)F)c1ccccc1 | inactive |  |
| CC(C)(C)c1ccc(OC(=O)c2ccccc2O)cc1 | inactive |  |
| C[C@@H]1CN(c2c(F)c(N)c3c(=O)c(C(=O)O)cn(C4CC4)c3c2F)C[C@H](C)N1 |  | 4.97% [at 19 µM] |
| CCCCCCn1c(=O)c2c(ncn2C)n(C)c1=O | inactive |  |
| CC/C=C\CCOC(=O)C(C)C | inactive |  |
| O=C1CCCCCCCCCCC(=O)OCCO1 | inactive |  |
| CC1=C(CC(=O)O)c2cc(F)ccc2/C1=C\c1ccc(S(C)(=O)=O)cc1 | inactive |  |
